Assay results taken from paper PMC5540273 (PLoS ONE, 2017).

tested on: PRP4; conditions: concentration: 1 μM,replicates: in singlicate; n = 1
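Note: KINOMEscan kinase panel screen.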

Point of comparison: `Cc1n[nH]c2cc(Nc3ccnc(Nc4cccc(CN5CCOCC5)c4)n3)ccc12` [GW682569], “%Inh” value 65%. Against it:
- O=C(Nc1ccccc1)c1cccc(Oc2ccc3nccn3n2)c1 — lower, 0%
- Cc1ccc(CC(=O)N2CCc3cc(-c4cn(C)c5ncnc(N)c45)ccc32)cc1 [GSK2634758] — lower, 20%
- COC(=O)c1cccc(NC(=O)NC2CCN(c3ccnc(NCc4ccc(F)cc4)n3)CC2)c1 [GSK1379860] — lower, 30%
- CCN1CCN(CCCC(=O)Nc2n[nH]c3nc(-c4ccc(O)cc4)c(Br)cc23)CC1 [SB-731579] — lower, 0%
- COc1ccc(Nc2nccc(N3CCC(NC(=O)c4cccc(C#N)c4)C3)n2)cc1 (centres unmarked) [GSK1379730] — lower, 9%
- C[C@@H](Oc1cc(-n2cnc3cc(-c4ccncc4)ccc32)sc1C(N)=O)c1ccccc1Cl [GSK479719] — lower, 14%
- Cc1nnc(-c2ccc3occ(-c4ccc(S(C)=O)cc4)c3n2)o1 (centres unmarked) — lower, 16%
- Cn1cc(-c2cccc3c(N)c(C(N)=O)nnc23)cn1 — lower, 1%
- Cl.Nc1n[nH]c2cc(-c3ccccn3)ccc12 [GSK2189892] — lower, 24%
- COc1cccc(CNC(=O)NC2CCN(c3ccnc(Nc4cc(OC)c(OC)c(OC)c4)n3)C2)c1 (centres unmarked) [GSK1379765] — lower, 48%
- Cc1ccc(C(=O)Nc2ccc(Oc3ccc4nc(NC(=O)C5CC5)cn4c3)c(F)c2)c(=O)n1-c1ccccc1 — lower, 38%
- Cc1cccc2c(-c3ccncc3)c(-c3ccc(F)cc3)nn12.Cl [GW461487] — lower, 7%
- C[C@@H](Oc1cc(-n2cnc3ccc(-c4ccncc4)cc32)sc1C(N)=O)c1ccccc1Cl [GSK483724] — lower, 23%
- CNC(=O)c1ccccc1Nc1nc(Nc2cccc(CS(C)(=O)=O)c2)ncc1C.O=CO [GSK1520489] — higher, 82%
- COc1cc2c(Nc3ccc(NC(=O)c4ccccc4)cc3)ncnc2cc1OCCCN1CCOCC1 [GSK301329] — lower, 0%
- O=C(Nc1ccc(Oc2ccc3nc(NC(=O)C4CC4)cn3n2)c(F)c1)c1cccn(-c2ccccc2)c1=O — lower, 0%
- COc1cc(Nc2nccc(N3CCC(NC(=O)c4cccc(C#N)c4)C3)n2)cc(OC)c1OC (centres unmarked) [GSK1379751] — lower, 54%
- CC(C)S(=O)(=O)N1CCN(Cc2ccc3c(c2)nc(NC(=O)c2ccsc2)n3C[C@H](O)c2ccccc2)CC1 [GW635815] — lower, 10%
- Cn1ccc2ncnc(Oc3ccc(NC(=O)Nc4cccc(C(F)(F)F)c4)c(F)c3)c21 — lower, 14%
- Cc1ccc2c(-c3ccnc(Nc4ccc(C(F)(F)F)cc4)n3)cnn2n1 [GW819776] — lower, 0%
- C[C@@H]1CNc2c(sc3ccc4nc(-c5ccncc5)ccc4c23)C(=O)N1 — lower, 0%
- Cn1ccc2ncnc(Oc3ccc(NC(=O)Nc4cccc(C(F)(F)F)c4)c(Cl)c3)c21 — lower, 5%
- COc1cccc(OC)c1C(=O)Nc1cccc(-c2nn3ccccc3c2-c2ccnc(Nc3cccc(F)c3)n2)c1 [GSK361065] — lower, 0%
- CN1CCN(CCCNc2nccc(-c3c(-c4ccc(F)cc4)nn4cc(C(N)=O)ccc34)n2)CC1 [GW622475] — lower, 0%
- CCCC(=O)Nc1n[nH]c2ncccc12 [SB-601436] — lower, 8%
- Cn1ccc2ncnc(Oc3ccc(NC(=O)Nc4cc(C(C)(C)C)on4)c(Cl)c3)c21 — lower, 23%
- Cl.c1ccc(Oc2ccc(Nc3ccnc4cc(-c5ccc(CN6CCNCC6)o5)ccc34)cc2)nc1 [GW567142] — lower, 13%
- CC(=O)Nc1ccc(-c2cc3ncnc(SCC(=O)O)c3s2)cc1 — lower, 22%
- Cc1ccc(Nc2ccnc(Nc3ccc4c(c3)CS(=O)(=O)C4)n2)cc1O.Cl [GW579362] — higher, 84%
- COc1cccc(C2=C(Nc3cccc(Cl)c3)C(=O)NC2=O)c1 [SB-341556] — lower, 25%
- OCCn1cc(-c2cnc3nnn(Cc4ccc5ncccc5c4)c3n2)cn1 — lower, 0%
- Cn1ccc2ncnc(Oc3ccc(NC(=O)Nc4cncc(C(F)(F)F)c4)c(Cl)c3)c21 — lower, 6%
- CN(c1cccc(CNc2nc(Nc3ccc4c(c3)CC(=O)N4)ncc2C(F)(F)F)c1)S(C)(=O)=O — lower, 0%
- Cl.Cl.NC[C@H](CC1CCCCC1)NC(=O)c1ccc(-c2ccnc3[nH]ccc23)s1 [GSK1581428] — higher, 81%
- N#Cc1cccc(C(=O)NC2CCN(c3ccnc(Nc4ccc(F)cc4)n3)C2)c1 (centres unmarked) [GSK1379708] — lower, 29%
- c1ccc(Oc2ccc(Nc3ccnc4ccc(-c5ccccn5)cc34)cc2)cc1 [GW407034] — lower, 4%

tested on: T1, PYK2; conditions: concentration: 1 μM,replicates: in singlicate; n = 1
T1 construct: gene PTK2B

Point of comparison: `Cc1nnc(-c2ccc3occ(-c4ccc(S(C)=O)cc4)c3n2)o1` (centres unmarked), “%Inh” value 2%. Against it:
- O=C(Nc1ccccc1)c1cccc(Oc2ccc3nccn3n2)c1 — lower, 0%
- Cc1ccc(CC(=O)N2CCc3cc(-c4cn(C)c5ncnc(N)c45)ccc32)cc1 [GSK2634758] — lower, 0%
- COC(=O)c1cccc(NC(=O)NC2CCN(c3ccnc(NCc4ccc(F)cc4)n3)CC2)c1 [GSK1379860] — higher, 9%
- Cc1n[nH]c2cc(Nc3ccnc(Nc4cccc(CN5CCOCC5)c4)n3)ccc12 [GW682569] — lower, 0%
- CCN1CCN(CCCC(=O)Nc2n[nH]c3nc(-c4ccc(O)cc4)c(Br)cc23)CC1 [SB-731579] — lower, 0%
- COc1ccc(Nc2nccc(N3CCC(NC(=O)c4cccc(C#N)c4)C3)n2)cc1 (centres unmarked) [GSK1379730] — higher, 18%
- C[C@@H](Oc1cc(-n2cnc3cc(-c4ccncc4)ccc32)sc1C(N)=O)c1ccccc1Cl [GSK479719] — higher, 13%
- Cn1cc(-c2cccc3c(N)c(C(N)=O)nnc23)cn1 — higher, 9%
- Cl.Nc1n[nH]c2cc(-c3ccccn3)ccc12 [GSK2189892] — lower, 0%
- COc1cccc(CNC(=O)NC2CCN(c3ccnc(Nc4cc(OC)c(OC)c(OC)c4)n3)C2)c1 (centres unmarked) [GSK1379765] — lower, 0%
- Cc1ccc(C(=O)Nc2ccc(Oc3ccc4nc(NC(=O)C5CC5)cn4c3)c(F)c2)c(=O)n1-c1ccccc1 — higher, 19%
- Cc1cccc2c(-c3ccncc3)c(-c3ccc(F)cc3)nn12.Cl [GW461487] — higher, 22%
- C[C@@H](Oc1cc(-n2cnc3ccc(-c4ccncc4)cc32)sc1C(N)=O)c1ccccc1Cl [GSK483724] — lower, 0%
- CNC(=O)c1ccccc1Nc1nc(Nc2cccc(CS(C)(=O)=O)c2)ncc1C.O=CO [GSK1520489] — higher, 99.5%
- COc1cc2c(Nc3ccc(NC(=O)c4ccccc4)cc3)ncnc2cc1OCCCN1CCOCC1 [GSK301329] — lower, 0%
- O=C(Nc1ccc(Oc2ccc3nc(NC(=O)C4CC4)cn3n2)c(F)c1)c1cccn(-c2ccccc2)c1=O — higher, 19%
- COc1cc(Nc2nccc(N3CCC(NC(=O)c4cccc(C#N)c4)C3)n2)cc(OC)c1OC (centres unmarked) [GSK1379751] — lower, 0%
- CC(C)S(=O)(=O)N1CCN(Cc2ccc3c(c2)nc(NC(=O)c2ccsc2)n3C[C@H](O)c2ccccc2)CC1 [GW635815] — higher, 38%
- Cn1ccc2ncnc(Oc3ccc(NC(=O)Nc4cccc(C(F)(F)F)c4)c(F)c3)c21 — higher, 11%
- Cc1ccc2c(-c3ccnc(Nc4ccc(C(F)(F)F)cc4)n3)cnn2n1 [GW819776] — higher, 16%
- C[C@@H]1CNc2c(sc3ccc4nc(-c5ccncc5)ccc4c23)C(=O)N1 — higher, 3%
- Cn1ccc2ncnc(Oc3ccc(NC(=O)Nc4cccc(C(F)(F)F)c4)c(Cl)c3)c21 — higher, 6%
- COc1cccc(OC)c1C(=O)Nc1cccc(-c2nn3ccccc3c2-c2ccnc(Nc3cccc(F)c3)n2)c1 [GSK361065] — higher, 8%
- CN1CCN(CCCNc2nccc(-c3c(-c4ccc(F)cc4)nn4cc(C(N)=O)ccc34)n2)CC1 [GW622475] — higher, 9%
- CCCC(=O)Nc1n[nH]c2ncccc12 [SB-601436] — higher, 7%
- Cn1ccc2ncnc(Oc3ccc(NC(=O)Nc4cc(C(C)(C)C)on4)c(Cl)c3)c21 — higher, 16%
- Cl.c1ccc(Oc2ccc(Nc3ccnc4cc(-c5ccc(CN6CCNCC6)o5)ccc34)cc2)nc1 [GW567142] — lower, 0%
- CC(=O)Nc1ccc(-c2cc3ncnc(SCC(=O)O)c3s2)cc1 — lower, 0%
- Cc1ccc(Nc2ccnc(Nc3ccc4c(c3)CS(=O)(=O)C4)n2)cc1O.Cl [GW579362] — higher, 83%
- COc1cccc(C2=C(Nc3cccc(Cl)c3)C(=O)NC2=O)c1 [SB-341556] — higher, 16%
- OCCn1cc(-c2cnc3nnn(Cc4ccc5ncccc5c4)c3n2)cn1 — lower, 0%
- Cn1ccc2ncnc(Oc3ccc(NC(=O)Nc4cncc(C(F)(F)F)c4)c(Cl)c3)c21 — the same, 2%
- CN(c1cccc(CNc2nc(Nc3ccc4c(c3)CC(=O)N4)ncc2C(F)(F)F)c1)S(C)(=O)=O — higher, 71%
- Cl.Cl.NC[C@H](CC1CCCCC1)NC(=O)c1ccc(-c2ccnc3[nH]ccc23)s1 [GSK1581428] — higher, 41%
- N#Cc1cccc(C(=O)NC2CCN(c3ccnc(Nc4ccc(F)cc4)n3)C2)c1 (centres unmarked) [GSK1379708] — higher, 3%
- c1ccc(Oc2ccc(Nc3ccnc4ccc(-c5ccccn5)cc34)cc2)cc1 [GW407034] — lower, 0%
